# Source: PubChem BioAssay
# Pf Dd2 inh: blocks in vitro growth of P. falciparum Dd2; 4.3% of 120,000 active; P. falciparum Dd2 growth, SYBR Green, 72 h; Potency, µM (series often up to 28.9 µM), for the others: top-dose activity, negative = inhibition, most hits filed as inhibitors; active means well fitted inhibition curve with a large enough effect;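 further: plate controls were DMSO vehicle for no effect and reference drug for full effect; nearly all actives have a fitted effect of over 65% in size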
#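 Readout: SYBR Green fluorescence, 485 nm excitation, 535 nm emission, after ~16 h lysis at 37C. Before that, Dd2-infected red cells (2.5% hematocrit) grew 72 h with compound, 29 uM top final concentration.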
# * hit, by the source's call; i = inactive; [ ] = another dose, or the depositor's remark. This is one part of a sample in which hits are shown more often than they occur. Potency means the concentration at half of the fitted maximal effect.
SMILES,Pf Dd2 inh
COc1ccc(N2CC(C(=O)N3CCC(C(=O)NCc4ccc(C(F)(F)F)cc4)C3)NC2=O)cc1 (stereo not drawn),-3.9%
Cc1ccc(C)c(NC(=O)Cn2ccn3nc(-c4ccc(F)cc4)c(CO)c3c2=O)c1,10.8%
N#Cc1cccc(CN2CC[C@H]3C(=O)NCCCCCCN(Cc4ccncc4)[C@@H]3C2)c1,12.6µM*
Cc1ccc(Cn2cc(S(=O)(=O)c3ccccc3)c(=O)c3cc(F)c(N4CCOCC4)cc32)cc1,10µM*
O=C(O)C1CNCCN(CCOCc2ccccc2)C1 (stereo not drawn),-1.3%
O=C(C1CCCC1)N1CCC(N2CC(OCC3CC3)C23CCOCC3)CC1 (stereo not drawn),i
Cc1cc(C)cc(Oc2coc3c(CN4CCN(C)CC4)c(O)ccc3c2=O)c1,i
CCn1ccnc1CN1CCCC(C(=O)Nc2ccccc2-c2ccc(OC)cc2)C1 (stereo not drawn),i
CCc1ccc(NC(=O)CC2C(=O)N(c3ccc(Cl)cc3)C(=O)N2C2CCCC2)cc1 (stereo not drawn),10µM*
O=C(CCOc1ccccc1)N[C@@H]1CCNC[C@H]1O,-1.9%
Cc1noc([C@@H](C)NC(=O)COc2ccccc2)c1C(=O)O,-17.8%[44.1 µM]
O=C1Nc2ccccc2CC12CCN2Cc1ccc(OC(F)(F)F)cc1 (stereo not drawn),-20.3%
Fc1ccc(-c2noc3ncnc(NCCCN4CCN(c5ccccc5)CC4)c23)cc1,-22.6%
Cc1noc(C)c1-c1cnc(Nc2ccc(CN3CCN(C)CC3)cc2)c2c1CCO2,5.62µM*
Cn1c(=O)c2c(-c3ccccc3Cl)n(-c3cc(Cl)ccc3O)cc2n(C)c1=O,7.94µM*
COc1ccc(CNC2(Cc3cc(C(=O)N4CCCCC4)on3)COC2)cc1,i
COCc1nc(C2CC(NC(=O)CN3C(=O)CN(C)C3=O)C2)cc(=O)[nH]1 (stereo not drawn),-11.7%
O[C@@H]1CC(CNC2CCC2)(COc2ccc(C(F)(F)F)cn2)C[C@@H]1O (stereo partly drawn),i
COc1cc(F)cc(-c2cnc3[nH]cc(CC(=O)NCc4cccnc4)c3c2)c1,i
COCC1CN(S(=O)(=O)c2cccnc2)CC12CCOCC2 (stereo not drawn),10.7%
COc1ccc(CCc2nc3nccc(-c4ccc(OC)c(OC)c4)n3n2)cc1,12.6µM*
Cc1cc(C(F)(F)F)nn1CC(=O)NCC(=O)N1CCCCCCNC(=O)CC1c1ccccc1 (stereo not drawn),-25.7%
CCCOC(=O)c1c(NC(=O)C(C)Sc2nc(-c3ccccc3)cc(C(F)(F)F)n2)sc(C(=O)N(C)C)c1C (stereo not drawn),1.12µM*
CCCCNC(=O)Cc1csc2nc(C)c(-c3cc(C)n(-c4cccc(Cl)c4)n3)c(=O)n12,7.94µM*
COc1ccccc1NC(=O)C1=C(C)Nc2c(C(=O)Nc3ccc(C)cc3)cnn2C1c1cccc(OC)c1OC (stereo not drawn),13.1%
SMILES,Pf Dd2 inh
CNC(=O)CC1C(=O)NCCN1C(=O)c1cc(COc2ccccc2)[nH]n1 (stereo not drawn),-4.2%
Cn1nc(C(=O)N2CCN(c3ccccc3F)CC2)c2c1-c1ccccc1SC2,15.1%
O=C(O)CCCC(=O)N1Cc2ccccc2CC2(CCCCN2CCc2ccccc2)C1 (stereo not drawn),-20.1%
Cn1cc(CN2CCc3c([nH]n(CCO)c3=O)C2)c(-c2ccccc2)n1,-9.0%
COc1ccc(Nc2cc3c(cn2)CN(C)CCN3C)cc1OC,i
Cc1cnc(-c2cccnc2)n1CCN,2.4%
CCOc1ccc(-c2nc(SCC(=O)Nc3ccc4c(c3)OCCO4)c(-c3ccc(F)cc3)[nH]2)cc1,-18.8%
CC(C)c1nc(-c2ccc(OC3CCN(C(=O)C4(c5ccccc5)CC4)C3)cc2)no1 (stereo not drawn),-14.0%[5.79 µM]
Cc1ccccc1C(=O)N1CCCC(Nc2ccc(F)cc2)C1 (stereo not drawn),-19.0%
Cc1oc2ncnc(N3CCCCC3)c2c1C(=O)Nc1cccc(F)c1,i
O=C(NCc1cccnc1)c1nc(-c2ccc(Cl)nc2)c2ccccn12,58.5%
O=C(Nc1ccccc1)Nc1ccc([C@@H](O)[C@H]2COCC(=O)N2Cc2ccc(F)cc2)cc1,i
O=[S+]1([O-])NCC2(CCN(Cc3ccccn3)C2)Nc2ccccc21 (stereo not drawn),i
CCc1ccccc1S(=O)(=O)N1C[C@@H](F)C[C@H]1C(=O)N1CCc2ccccc2C1,i
CCC(CC)C(=O)N1CC(C(=O)NCCc2ccncc2)C2(CCOCC2)C1 (stereo not drawn),23.6%
COc1cc(NC(=O)Cn2c(N3CCc4ccccc4C3)nc(C)cc2=O)cc(OC)c1OC,-22.9%
CCN1CCN(CCNC(=O)CCC[C@H]2NC[C@@H]3C[C@H]2CN(Cc2ccccc2)C3)CC1,-23.2%
c1ccc2sc([C@H]3CCN(CC4CCCCC4)C3)nc2c1,10µM*
O=C(NC1CCCc2c1[nH]c1ccccc21)c1ccccn1 (stereo not drawn),-20.4%
Cc1noc(C)c1CN1C[C@@H]2C(C(=O)Nc3ccccc3)=NO[C@@H]2C1,42.5%[44.1 µM]
O=C(CN1CCCC1=O)NC1CCN(Cc2ccccc2)CC1,-24.3%
COc1ccc(CN2CCC(N3CCOCC3=O)CC2)cc1,12.8%
CC(C)c1ccc(NC2=N[C@H]3[C@@H](O)[C@H](O)C[C@H](C(=O)NC4CCCC4)[C@H]3S2)cc1,-21.9%[44.1 µM]
Clc1ccccc1C1(c2ccnc(C3CCCC3)n2)CCNCC1,3.98µM*
CCN(CC)c1ccc(NC(=O)Cn2c(C)c3cnn(-c4ccccc4)c(=O)c3c2C)c(C)c1,9.9%
SMILES,Pf Dd2 inh
COc1ccc(N2C(=O)C3(CCCCC3)C2C(=O)O)cc1 (stereo not drawn),7.2%
CCOc1ccccc1N1CCN(C(=O)[C@H]2CCC[C@H]2NC(=O)c2ccncc2)CC1,i
COCCCNc1ncccc1-c1cc(-c2ccccc2)nc2c(C)noc12,i
Cc1ccc(/C=C/c2nc3ccccc3n2S(=O)(=O)c2ccc(Br)cc2)cc1,5.62µM*
O=C1NCCN1C1CCN(S(=O)(=O)c2cccs2)CC1,14.9%
COCC(=O)N[C@@H]1CN(Cc2ccc(Cl)cc2F)C[C@H]1CO,14.7%
O=Cc1ccc(-c2cncc(C(=O)O)c2)cc1,10.0%[44.1 µM]
CC(C)CNc1nccc(C2(c3ccccc3Cl)CCNCC2)n1,5.01µM*
COc1cccc(NS(=O)(=O)c2ccc3c(c2)CCCN3C(=O)C2CCC2)c1,-22.7%
Cc1ccc(C)c(NC(=O)N2CCCC(c3noc(COc4ccccc4)n3)C2)c1 (stereo not drawn),5.01µM*
O=C(O)C1CC2(CCN(C(=O)NCCc3ccccc3)CC2)CN1 (stereo not drawn),-9.8%
CN(C)c1cccc(C(=O)N2CCC(c3c[nH]c4ccccc34)(c3c[nH]c4ccccc34)CC2)c1,3.98µM*
CC(C)c1ccc(CC(=O)N2CCCc3ncc(C(=O)Nc4cccc(Cl)c4)cc32)cc1,12.6µM*
Cc1ccc(Cl)cc1NC(=O)Cn1cccc1-c1nc(-c2ccc(F)cc2)no1,i
CC(C)(C)OC(=O)N1CCC(c2c(C(=O)NCc3ccccn3)cnn2-c2ccccc2Cl)CC1,i
CCOC(=O)c1ccc(NC(=O)Cn2cc(C(=O)c3cccs3)c3ccccc32)cc1,-3.8%
CCn1cc(S(=O)(=O)N2CCCCC2c2nc(C3CC3)n[nH]2)cn1 (stereo not drawn),1.2%
COc1ccccc1CCN1CCC(CN(C)C(=O)CCc2ccccc2Cl)CC1,8.91µM*
Cc1ccc(CN2CCC(CNC(=O)Nc3ccccc3F)CC2)cc1,i
CCn1cc(-c2ccc(Cl)cc2)cc1C(=O)O,15.1%
CN(C)C[C@@H]1CN(C)C[C@H]1N,i
CC1CCN(C(=O)[C@@H](C)C2CC[C@@]3(C)CC[C@H](NC(=O)COc4ccccc4)[C@@H](C)[C@@H]3[C@H]2O)CC1 (stereo partly drawn),i
